According to PubChem BioAssay (NCI):
This is part of a sample that, as a whole, favours compounds with a hit. Of some 83,000 tested, about 20% had one in any assay.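 Treatment: one concentration, 48 hours, 96-well format. Scoring: percent growth, with anything below 10 considered active.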 The source made the active and inactive calls.

Tests used:
Assay in all cases: NCI-60 one-dose screen, 48 h (100 = growth as untreated, 0 = no growth, -100 = all killed)
Conditions in all cases: 10 µM unless noted
[1] = tested on: DU-145 prostate
[2] = tested on: K-562 leukemia
[3] = tested on: MALME-3M melanoma
[4] = tested on: MDA-MB-231 breast
[5] = tested on: RXF 393 renal
[6] = tested on: SF-268 CNS
[7] = tested on: SF-295 CNS
[8] = tested on: SF-539 CNS
[9] = tested on: UACC-257 melanoma
[10] = tested on: M14 melanoma

Measured: growth

CCN1C(=O)N(CC)C2C1N=C(SCc1ccc(Cl)cc1)N2/N=C/C=C/c1ccccc1OC (stereo not given)
inactive: [1] 90.7% | [2] 20.9% | [3] 60.9% | [4] 75.2% | [5] 49.8% | [6] 64.5% | [7] 57.5% | [8] 68% | [9] 42% | [10] 45.5%

O=S1(=O)C=C(c2ccccc2)C(c2ccccc2)=C1
inactive: [4] 11% | [7] 73.5% | [10] 12.1%
active: [1] 9.89% | [2] 4.11% | [3] -32.6% | [5] -86.8% | [6] 3.46% | [8] 9.24% | [9] 2.35%

O=[N+]([O-])c1ccc(-c2cn3nc(-c4c[nH]c5ccccc45)sc3n2)cc1
inactive: [1] 110% | [2] 84.1% | [3] 89.5% | [4] 94% | [5] 108% | [6] 108% | [7] 102% | [8] 105% | [9] 95.3% | [10] 97%

CCN1CCN(CC(=O)Nc2nc3ccc(NCc4ccc(F)cc4)cc3s2)CC1
inactive: [1] 95.1% | [2] 58.8% | [3] 90.7% | [4] 91% | [5] 94.8% | [6] 94.3% | [7] 99% | [8] 74.1% | [9] 108% | [10] 91.4%

Cc1ccc(/C=C/C(=O)Nc2ncc(Cc3ccc(F)cc3)s2)o1
inactive: [1] 55.6% | [2] 20.3% | [3] 45.9% | [4] 77.7% | [5] 66.9% | [6] 53.3% | [7] 35% | [8] 48.2% | [9] 76.3% | [10] 33.5%

C=C1C(=O)O[C@H]2[C@H]1CC/C(COC(=O)CSCSCC(=O)OC/C1=C/CC[C@@]3(C)O[C@H]3[C@H]3OC(=O)C(=C)[C@@H]3CC1)=C\CC[C@@]1(C)O[C@@H]21
inactive: [1] 28.3% | [6] 20.7% | [7] 70.3% | [9] 34.1%
active: [2] 3.55% | [3] -4.65% | [4] -27.9% | [5] -86.7% | [8] 3.58% | [10] 4.26%

COc1ccc(C2=CN3CC=CC3CC2=O)cc1 (stereo not given)
inactive: [1] 98.9% | [2] 98.4% | [3] 81.6% | [4] 105% | [5] 110% | [6] 98.2% | [7] 93.3% | [8] 95% | [9] 92.9% | [10] 106%

CCCCCCCCCCCCCCCCCCOc1ccccc1CC(=O)NCC[N+]1(C)CCCCC1
inactive: [1] 68.7% | [2] 34.2% | [3] 44.9% | [4] 36.6% | [5] 18.4% | [6] 34% | [7] 90.2% | [8] 84% | [9] 88.3% | [10] 68.3%

N#Cc1c(-c2ccccc2)nc(SCC(O)CN2CCOCC2)nc1N1CCOCC1 (stereo not given)
inactive: [1] 61.7% | [2] 90% | [3] 23.1% | [4] 77.3% | [5] 72.5% | [6] 62.3% | [7] 43.6% | [8] 56.6% | [9] 17.1% | [10] 59.9%

COc1ccc(/C=C/C(c2cc(OC)c(OC)c(OC)c2)n2ccnc2)cc1O (stereo not given)
inactive: [1] 37.8% | [2] 13.6% | [3] 57.7% | [4] 53% | [5] 33.1% | [6] 56.1% | [7] 16.6% | [8] 23.1% | [9] 34.2% | [10] 18.6%

COc1cc(C(=O)c2c(-c3ccccc3)oc3c(OC)cccc23)cc(OC)c1OC
active: [1] 6.56% | [4] -0.456% | [5] -3.42% | [7] 2.79% | [8] -26.1% | [10] 3.87%
inactive: [2] 12.3% | [3] 42.2% | [6] 30.1% | [9] 71.1%

Ic1ccccc1I
inactive: [1] 116% | [2] 103% | [3] 131% | [4] 111% | [5] 100% | [6] 111% | [7] 106% | [8] 104% | [9] 88.3% | [10] 94.3%

Cc1ccc(C)c2c(C)c(C(=O)Nc3cccc(-n4cccn4)c3)oc12
inactive: [1] 76.5% [50 µM] | [2] 37.1% [50 µM] | [3] 67.6% [50 µM] | [4] 76.9% [50 µM] | [5] 79.6% [50 µM] | [6] 67.4% [50 µM] | [7] 66% [50 µM] | [8] 85.2% [50 µM] | [9] 92.9% [50 µM] | [10] 63.5% [50 µM]

O=C(Nc1ccc(Br)cc1)C1=NCCCCN1
inactive: [1] 85.1% | [2] 50.8% | [3] 104% | [4] 92.1% | [5] 110% | [6] 79.6% | [7] 98.2% | [8] 90.9% | [9] 100% | [10] 81.6%

CCCn1cnc2c(c1=N)C(c1ccc(F)cc1)c1sc3c(F)cccc3c1O2 (stereo not given)
inactive: [1] 76.6% | [2] 16.9% | [3] 54.1% | [4] 63.3% | [5] 52.2% | [6] 49.6% | [7] 27.7% | [8] 32.6% | [9] 73.4% | [10] 39.3%

Cn1ccc(=O)nc1
inactive: [2] 91.9% | [3] 111% | [4] 91.9% | [5] 92.6% | [6] 86.1% | [7] 82.9% | [8] 99.9% | [9] 88.3% | [10] 102%
active: [1] 8.53%

C=C(C)[C@@H]1CCC[C@]2(C(=O)N3CCN(C)CC3)CC[C@]3(C)[C@@H](CC[C@@H]4[C@@]5(C)CC/C(=N\NC(=O)c6ccncc6)C(C)(C)[C@@H]5CC[C@]43C)[C@@H]12
inactive: [1] 100% | [2] 17.6% | [3] 74.1% | [4] 66.8% | [5] 99.7% | [6] 84.2% | [7] 104% | [8] 104% | [9] 103% | [10] 74.3%

Fc1ccc2[nH]cc(-c3nc(-c4c[nH]c5ccncc45)cs3)c2c1
active: [1] -0.992% | [2] -41.7% | [3] -85.3% | [4] -59.8% | [5] -84.6% | [6] -31.5% | [7] -74.1% | [8] -92.6% | [9] -67.8% | [10] -66.4%

O=[N+]([O-])c1cc(NS(=O)(=O)c2ccccc2)ccc1NS(=O)(=O)c1ccccc1
inactive: [1] 87.1% | [2] 125% | [3] 155% | [4] 91% | [5] 134% | [6] 106% | [7] 133% | [8] 118% | [9] 95% | [10] 88.5%

Cc1ccc(-c2csc(NC(=O)c3ccccc3CN3C(=O)c4ccccc4C3=O)n2)cc1
inactive: [1] 96.5% | [2] 100% | [3] 93.7% | [4] 93.2% | [5] 89.8% | [6] 86.6% | [7] 95.6% | [8] 98.4% | [9] 92.4% | [10] 106%

CCc1ccc(CCC(=O)Nc2ncc(Cc3cc(Cl)ccc3Cl)s2)o1
inactive: [1] 18.5% | [3] 43.5% | [4] 28.6% | [6] 60.9% | [9] 69.9%
active: [2] 9.71% | [5] -32.5% | [7] 6.84% | [8] -6.72% | [10] 6.6%

COC(=O)CCC/C=C\C[C@H]1C=CC(=O)/C1=C/C[C@@H](O)C/C=C\CC(F)(F)F
inactive: [1] 24.9% | [3] 10.2% | [6] 17.6% | [8] 17.8%
active: [2] 6.69% | [4] 8.26% | [5] -5.41% | [7] -1.18% | [9] -15.6% | [10] -16.8%

COc1ccc(-c2nc(/C=C3\C(=O)N(C)c4ccccc43)c3ccccn23)cc1
inactive: [1] 93% | [2] 95.9% | [3] 72.5% | [4] 85.2% | [5] 67.4% | [6] 66% | [7] 83.2% | [8] 72.7% | [9] 86% | [10] 99.1%

O=C1c2ccccc2C(=O)C1c1ccc(Br)cc1
inactive: [1] 118% | [2] 104% | [3] 88.8% | [4] 89.4% | [5] 121% | [6] 113% | [7] 90.5% | [8] 104% | [9] 110% | [10] 109%

CCN1C(=O)N(CC)C2C1NN=c1s/c(=C\c3cnc(C)n3C)c(=O)n12 (stereo not given)
inactive: [2] 15.5% | [3] 29.8% | [4] 43.8% | [6] 51.9% | [9] 29.7%
active: [1] 5.42% | [5] -29.3% | [7] 9.05% | [8] -20.2% | [10] 4.96%

CC1(C)CC2=C3C=C[C@@H]4[C@@]5(C)CCC(=O)C(C)(C)[C@@H]5CC[C@@]4(C)[C@]3(C)CC[C@@]2(C(=O)O)C[C@H]1O
active: [3] 3.59% | [4] -8.81%
inactive: [1] 65% | [2] 33.1% | [5] 29.1% | [6] 32.6% | [7] 20.5% | [8] 34.8% | [9] 10.5% | [10] 17.6%
